Results published in PubChem BioAssay (EPA / NIEHS).
Where “and” joins values, the source holds several entries; their conditions need not be identical. Identical values can stand only once. Inconclusive results are not listed. Where a structure was tested more than once in an assay, its records may differ in their call. Calls of active or inactive are those of the source. How the source made its calls, unless noted: active means hit-call score of the fitted dose curve at least 0.9, where 1 is the maximum; inconclusive means response in the unintended direction; inactive means score below 0.9.

Columns and labels:
[1] = TOX21_p53_BLA_p2_viability: Viability Assessment in the Tox21 HCT-116 p53 Agonism Beta-lactamase Assay, Phase 2 (AID 2283591);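 further: actives lower the ATP signal meaning cytotoxicity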
How it was run: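 HCT116 p53-bla cells, 4000/well, dosed after 5 h plating (217-fold dilution of DMSO stocks) and incubated 16 h at 37C. Viability taken as cellular ATP by CellTiter-Glo luminescence after 30 min RT; signal loss marks cytotoxicity.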

[2] = target: Cellular tumor antigen p53 (Homo sapiens) (UniProt P04637); experiment: TOX21_p53_BLA_p2_ratio: Tox21 HCT-116 p53 Agonism Beta-lactamase Assay, Ratio, Phase 2 (AID 2283592)
How it was run: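 An inducible beta-lactamase reporter in HCT116 cells signals p53 pathway activation. After 16 h chemical exposure at 37C, cells load CCF4-AM substrate for 2 h at room temperature; activity is the cleaved/uncleaved emission ratio relative to DMSO.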

[3] = target: Cellular tumor antigen p53 (Homo sapiens) (UniProt P04637); experiment: TOX21_p53_BLA_p3_ratio: Tox21 HCT-116 p53 Agonism Beta-lactamase Assay, Ratio, Phase 3 (AID 2283596)
How it was run: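 HCT116 p53-bla cells (4000/well) given compound in DMSO (217-fold dilution) after 5 h, incubated 16 h at 37C. CCF4-AM substrate 2 h at room temperature; 460/530 nm emission ratio, gain fitted against DMSO.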

[4] = TOX21_p53_BLA_p4_viability: Viability Assessment in the Tox21 HCT-116 p53 Agonism Beta-lactamase Assay, Phase 4 (AID 2283597);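 further: hits lower the luminescence signal meaning cytotoxicity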
How it was run: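 Compound exposure of HCT116 cells lasts 16 h at 37C, 5% CO2, with DMSO stocks diluted 217-fold. Cellular ATP is then quantified by CellTiter-Glo luminescence after 30 min at room temperature.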

[5] = target: Cellular tumor antigen p53 (Homo sapiens) (UniProt P04637); experiment: TOX21_p53_BLA_p5_ratio: Tox21 HCT-116 p53 Agonism Beta-lactamase Assay, Ratio, Phase 5 (AID 2283599)
How it was run: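 HCT-116 p53-bla cells (4000/well) plated 5 h, dosed with compound (217-fold DMSO dilution) for 16 h at 37 C; CCF4-AM substrate 2 h at room temperature. Activity is the 460/530 nm emission ratio (405 nm excitation), fitted in gain-of-signal direction versus DMSO.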

[6] = TOX21_p53_BLA_p5_viability: Viability Assessment in the Tox21 HCT-116 p53 Agonism Beta-lactamase Assay, Phase 5 (AID 2283600)
How it was run: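 Counter-readout for cytotoxicity: ATP-dependent luminescence from CellTiter-Glo, read in the beta-lactamase wells after 30 min at RT, following a 16 h compound exposure at 37C.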

[7] = target: Cellular tumor antigen p53 (Homo sapiens) (UniProt P04637); experiment: TOX21_p53_BLA_p4_ratio: Tox21 HCT-116 p53 Agonism Beta-lactamase Assay, Ratio, Phase 4 (AID 2283601)
How it was run: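 HCT-116 p53 beta-lactamase reporter cells (4000/well) preincubated 5 h, then compound (217-fold dilution of DMSO stock) for 16 h at 37C. CCF4-AM substrate added 2 h at room temperature; 460/530 nm emission ratio fitted upward versus DMSO.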

[8] = CCTE_Harrill_HTTr_Viability_MCF7: CCTE's 6-hour Cell Viability Assessment for the High-Throughput Transcriptomics (HTTr) Platform, in MCF-7 cells cultured in DMEM + 10% fetal bovine serum, Harrill Lab (AID 2284010; active means hit-call score of the fitted dose curve at least 0.9, where 1 is the maximum; inactive means score below 0.9)
How it was run: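 Cells were dosed with chemicals in an eight-point dilution series, imaged 6 hours later for propidium iodide uptake, and the endpoint was analyzed by bidirectional fitting against DMSO as negative control.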

[9] = CCTE_Harrill_HTTr_Apoptosis_MCF7: CCTE's 6-hour Apoptosis Assessment for the High-Throughput Transcriptomics (HTTr) Platform, in MCF-7 cells cultured in DMEM + 10% fetal bovine serum, Harrill Lab (AID 2284011; active means hit-call score of the fitted dose curve at least 0.9, where 1 is the maximum; inactive means score below 0.9)
How it was run: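 Cells are dosed with test chemicals at eight concentrations and imaged 6 hours later for caspase-3/7 activity using a green fluorogenic detection reagent. Activity is fitted in both directions against DMSO controls.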

[10] = target: Estrogen receptor (Homo sapiens) (UniProt P03372); experiment: NVS_NR_hER: NovaScreen (NVS) Nuclear Receptor Binding Assay for human Estrogen Receptor (ER) (AID 2283348)
How it was run: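 Radioligand competitive displacement binding to estrogen receptor from MCF7 extract, cell-free; 18 h after dosing, scintillation read-out. Primary screen in duplicate at 25 uM; actives followed up in concentration series; loss of signal vs DMSO.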

[11] = TOX21_p53_BLA_p3_viability: Viability Assessment in the Tox21 HCT-116 p53 Agonism Beta-lactamase Assay, Phase 3 (AID 2283593);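 further: cells exposed to compound for 16 h before reading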
How it was run: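 HCT116 cells, 4000/well, dosed 5 h after plating by pin transfer (217-fold dilution from DMSO stock) and incubated 16 h at 37C, 5% CO2. Viability read as ATP luminescence with CellTiter-Glo after 30 min at room temperature.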

Measured: AC50

Chain of Cellular tumor antigen p53 (Homo sapiens) (P04637 whole entry, looked up): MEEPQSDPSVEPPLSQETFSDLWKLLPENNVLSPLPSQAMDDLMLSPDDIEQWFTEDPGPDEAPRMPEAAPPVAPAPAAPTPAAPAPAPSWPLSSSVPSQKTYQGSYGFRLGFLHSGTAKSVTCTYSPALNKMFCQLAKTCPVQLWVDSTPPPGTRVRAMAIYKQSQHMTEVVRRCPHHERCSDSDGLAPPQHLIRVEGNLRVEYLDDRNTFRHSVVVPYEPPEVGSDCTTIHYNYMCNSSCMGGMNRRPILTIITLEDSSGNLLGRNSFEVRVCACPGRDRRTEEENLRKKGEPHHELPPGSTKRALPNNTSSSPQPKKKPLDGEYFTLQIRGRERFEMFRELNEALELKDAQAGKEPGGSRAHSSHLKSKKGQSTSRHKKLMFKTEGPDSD
Chain of Estrogen receptor (Homo sapiens) (P03372 whole entry, looked up): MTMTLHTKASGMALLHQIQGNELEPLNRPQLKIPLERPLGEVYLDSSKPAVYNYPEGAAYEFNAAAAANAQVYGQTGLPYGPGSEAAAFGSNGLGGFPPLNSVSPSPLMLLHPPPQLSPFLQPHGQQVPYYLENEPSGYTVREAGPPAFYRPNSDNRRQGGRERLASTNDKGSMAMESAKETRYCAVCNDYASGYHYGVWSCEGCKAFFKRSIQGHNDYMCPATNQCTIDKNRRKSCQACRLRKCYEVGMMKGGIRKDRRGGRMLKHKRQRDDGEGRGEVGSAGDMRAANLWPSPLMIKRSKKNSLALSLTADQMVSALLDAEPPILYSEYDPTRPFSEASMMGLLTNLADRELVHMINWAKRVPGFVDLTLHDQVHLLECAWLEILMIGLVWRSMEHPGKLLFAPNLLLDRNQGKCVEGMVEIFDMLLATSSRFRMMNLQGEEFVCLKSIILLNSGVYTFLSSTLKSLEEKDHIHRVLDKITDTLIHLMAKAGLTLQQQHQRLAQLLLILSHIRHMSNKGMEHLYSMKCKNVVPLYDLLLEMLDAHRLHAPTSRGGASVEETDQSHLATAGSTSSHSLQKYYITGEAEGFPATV

CNCCC(Oc1ccc(C(F)(F)F)cc1)c1ccccc1 (stereo not drawn)
inactive: [1] | [2] | [3] | [5] | [6] | [7]
active: [1] 68.1 µM | [4] 67.3 µM and 33.8 µM | [6] 73.2 µM | [8] 75.8 µM | [9] 69.4 µM

CCOc1nc2cccc(C(=O)OC(C)OC(=O)OC3CCCCC3)c2n1Cc1ccc(-c2ccccc2-c2nn[nH]n2)cc1 (stereo not drawn)
inactive: [10] | [8] | [9]
active: [1] 8.23 µM | [2] 14 µM | [11] 13 µM | [3] 34 µM | [4] 13.4 µM | [5] 15.7 µM | [6] 7.02 µM | [7] 24.4 µM

CC(=O)O[C@]1(C(C)=O)CC[C@H]2[C@@H]3C=C(Cl)C4=CC(=O)CC[C@]4(C)[C@H]3CC[C@@]21C
active: [2] 43.1 µM | [3] 72.5 µM | [4] 21.8 µM | [7] 38 µM
inactive: [1] | [2] | [11] | [3] | [4] | [5] | [6] | [7]

CCCCCCCCCCCCCCCCCCOCC(COP(=O)([O-])OCC[N+](C)(C)C)OC (stereo not drawn)
active: [1] 36.3 µM | [2] 43.6 µM

C=CCN1CCc2nc(N)sc2CC1
inactive: [1] | [2]

Cc1cc(Br)ccc1NC(=O)CCl
inactive: [10]
active: [1] 69.3 µM | [2] 23.2 µM | [11] 46.1 µM | [3] 13.3 µM | [4] 58.3 µM | [5] 13.3 µM | [6] 46.1 µM | [7] 25.3 µM

O=S(=O)(O)c1cc(Cl)c(Cl)cc1Cl
inactive: [10] | [1] | [4] | [5]

O=[Se](O)O
active: [1] 7.1 µM | [2] 1.79 µM | [11] 13.3 µM | [3] 0.548 µM | [4] 26 µM | [5] 2.46 µM | [7] 4.23 µM
inactive: [1] | [2] | [11] | [3] | [4] | [5] | [6] | [7]

CC(=O)CCc1ccc(OC(C)=O)cc1
inactive: [10] | [1] | [2] | [11] | [5] | [7]

Oc1c(I)cc(Cl)c2cccnc12
active: [1] 8.67 µM | [2] 7.99 µM | [11] 12.7 µM | [4] 4.52 µM and 18.6 µM | [5] 7.84 µM
inactive: [1] | [2] | [11] | [3] | [5] | [6] | [7]

CCC(=O)C(=O)CC
not listed: [8] | [9] | [10]
inactive: all other assays above

NNCCc1ccccc1
active: [4] 74.1 µM
inactive: [1] | [2] | [11] | [3] | [4] | [5] | [6] | [7]

CC(=O)Nc1ccccc1C
inactive: [1] | [2] | [11] | [3] | [4] | [5]

COC(=O)[C@H]1[C@H]2C[C@@H]3c4[nH]c5ccccc5c4CCN3C[C@H]2C[C@@H](OC(=O)c2cc(OC)c(OC)c(OC)c2)[C@@H]1OC
active: [4] 6.8 µM | [7] 15.7 µM
inactive: [1] | [2] | [11] | [3] | [4] | [5] | [6] | [7]

Oc1cccc(-c2c3nc(c(-c4cccc(O)c4)c4ccc([nH]4)c(-c4cccc(O)c4)c4nc(c(-c5cccc(O)c5)c5ccc2[nH]5)CC4)C=C3)c1
active: [1] 20.2 µM and 17.5 µM | [2] 26.1 µM and 33.8 µM | [11] 35.7 µM | [3] 37.4 µM | [4] 17 µM and 33.2 µM | [5] 37.1 µM and 38.3 µM | [6] 42.9 µM | [7] 24.5 µM and 36.4 µM
inactive: [11] | [3] | [6]

C#C[C@]1(OC(C)=O)CC[C@H]2[C@@H]3CCC4=C[C@@H](OC(C)=O)CC[C@@H]4[C@H]3CC[C@@]21C
inactive: [2] | [11] | [3] | [4] | [5] | [6] | [7] | [8] | [9]
active: [1] 36.9 µM and 34.4 µM | [11] 37.3 µM | [5] 43 µM | [6] 36.7 µM

CCCCCOC(=O)CCCC
inactive: [1] | [2] | [11]

CC1=CC(=C(c2ccc(N)cc2)c2ccc(N)cc2)C=CC1=N
active: [2] 19.9 µM
inactive: [1] | [2] | [11] | [3] | [4] | [5] | [6] | [7]

C[C@@H](O)[C@H]1C(=O)N2C(C(=O)O)=C(SCCN=CN)C[C@H]12
inactive: [1] | [2] | [11] | [3] | [4] | [5]

CCCCCC=CCC=CCCCCCCCC(=O)OCC
inactive: [1] | [2] | [11]

CC=CC(=O)CCCC
inactive: [1] | [2] | [11] | [3] | [4]

CO[C@H]1C[C@@H]2CC[C@@H](C)[C@@](O)(O2)C(=O)C(=O)N2CCCC[C@H]2C(=O)O[C@H]([C@H](C)C[C@@H]2CC[C@@H](O)[C@H](OC)C2)CC(=O)[C@H](C)/C=C(\C)[C@@H](O)[C@@H](OC)C(=O)[C@H](C)C[C@H](C)\C=C/C=C/C=C/1C
inactive: [2]
active: [1] 18.1 µM and 20.6 µM | [2] 29.7 µM | [11] 33.3 µM and 22.4 µM | [3] 41 µM and 40.8 µM | [4] 17.5 µM and 17.7 µM | [5] 35.1 µM and 34.8 µM | [6] 23.7 µM and 23.9 µM | [7] 21.7 µM and 20.8 µM

CC1(C)[C@@H](O)CC[C@]2(C)[C@H]3C(=O)C=C4[C@@H]5C[C@@](C)(C(=O)O)CC[C@]5(C)CC[C@@]4(C)[C@]3(C)CC[C@@H]12
inactive: [1] | [2] | [11] | [3] | [4] | [5] | [6] | [7]
active: [11] 61.4 µM and 22.5 µM | [3] 46.4 µM | [5] 43.1 µM | [6] 30.6 µM and 33.5 µM
